In PubChem BioAssay (NCATS):
Records with an inconclusive call do not appear. Active and inactive are the calls of the source. Calls follow the shape of the dose curve; as a rule, active = well fitted inhibition curve with a large enough effect; inconclusive = small, poorly fitted or top-dose-only effect; inactive = flat fitted curve, though single readings scatter.

Assays:
[1] = qHTS profiling for inhibitors of Plasmodium falciparum proliferation (AID 504749); also: nearly all actives have a fitted effect of over 60% in size;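 as to activity, negative = inhibition: 0% = DMSO vehicle and full inhibition = artemisinin control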; conditions: P. falciparum in erythrocytes, SYBR Green DNA, 72 h
In short: (§1)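 Each compound contacts P. falciparum-infected red blood cells for 72 h at 37 C; lysis buffer (Tris, EDTA, saponin, Triton X, SYBR Green I) is added and fluorescence measured next morning; values normalized to controls.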

[2] = tested on: 3D7; experiment: as above; conditions: P. falciparum in erythrocytes, SYBR Green DNA, 72 h; series mostly up to 28.7 µM
In short: as §1

[3] = tested on: 7G8; experiment: as above; conditions: P. falciparum in erythrocytes, SYBR Green DNA, 72 h; series mostly up to 28.7 µM
In short: as §1

[4] = tested on: AA1029; experiment: as above; conditions: P. falciparum in erythrocytes, SYBR Green DNA, 72 h; series mostly up to 28.7 µM
In short: as §1

[5] = tested on: AS120; experiment: as above; conditions: P. falciparum in erythrocytes, SYBR Green DNA, 72 h; series mostly up to 28.7 µM
In short: as §1

[6] = tested on: ATS189; experiment: as above; conditions: P. falciparum in erythrocytes, SYBR Green DNA, 72 h; series mostly up to 28.7 µM
In short: as §1

[7] = tested on: ATS95; experiment: as above; conditions: P. falciparum in erythrocytes, SYBR Green DNA, 72 h; series mostly up to 28.7 µM
In short: as §1

[8] = tested on: C2A; experiment: as above; conditions: P. falciparum in erythrocytes, SYBR Green DNA, 72 h; series mostly up to 28.7 µM
In short: as §1

[9] = tested on: CP185; experiment: as above; conditions: P. falciparum in erythrocytes, SYBR Green DNA, 72 h; series mostly up to 28.7 µM
In short: as §1

[10] = tested on: CP191; experiment: as above; conditions: P. falciparum in erythrocytes, SYBR Green DNA, 72 h; series mostly up to 28.7 µM
In short: as §1

[11] = tested on: CP192; experiment: as above; conditions: P. falciparum in erythrocytes, SYBR Green DNA, 72 h; series mostly up to 28.7 µM
In short: as §1

[12] = tested on: CP194; experiment: as above; conditions: P. falciparum in erythrocytes, SYBR Green DNA, 72 h; series mostly up to 28.7 µM
In short: as §1

[13] = tested on: CP201; experiment: as above; conditions: P. falciparum in erythrocytes, SYBR Green DNA, 72 h; series mostly up to 28.7 µM
In short: as §1

[14] = tested on: CP203; experiment: as above; conditions: P. falciparum in erythrocytes, SYBR Green DNA, 72 h; series mostly up to 28.7 µM
In short: as §1

[15] = tested on: CP211; experiment: as above; conditions: P. falciparum in erythrocytes, SYBR Green DNA, 72 h; series mostly up to 28.7 µM
In short: as §1

[16] = tested on: CP215; experiment: as above; conditions: P. falciparum in erythrocytes, SYBR Green DNA, 72 h; series mostly up to 28.7 µM
In short: as §1

[17] = tested on: CP217; experiment: as above; conditions: P. falciparum in erythrocytes, SYBR Green DNA, 72 h; series mostly up to 28.7 µM
In short: as §1

[18] = tested on: CP237; experiment: as above; conditions: P. falciparum in erythrocytes, SYBR Green DNA, 72 h; series mostly up to 28.7 µM
In short: as §1

[19] = tested on: CP238; experiment: as above; conditions: P. falciparum in erythrocytes, SYBR Green DNA, 72 h; series mostly up to 28.7 µM
In short: as §1

[20] = at 28.7 µM (top of the series), parasite line A
[21] = at 28.7 µM (top of the series), parasite line B
Potency is read from the fitted curve at half-maximal effect.

CCCCCCCC/C=C\CCCCCCCCN
inactive: activity, negative = inhibition [1, 20] 9.32% | activity, negative = inhibition [1, 21] 3.75% | Potency [2] | Potency [3] | Potency [4] | Potency [5] | Potency [6] | Potency [7] | Potency [8] | Potency [9] | Potency [10] | Potency [11] | Potency [12] | Potency [13] | Potency [14] | Potency [15] | Potency [16] | Potency [17] | Potency [18] | Potency [19]

CCCc1ncc(C[n+]2ccccc2C)c(N)n1
inactive: activity, negative = inhibition ([1]; at 12.8 µM (top of the series), parasite line A) 11.9% | activity, negative = inhibition ([1]; at 12.8 µM (top of the series), parasite line B) 12% | Potency [2] | Potency [3] | Potency [4] | Potency [5] | Potency [6] | Potency [7] | Potency [8] | Potency [9] | Potency [10] | Potency [11] | Potency [12] | Potency [13] | Potency [14] | Potency [15] | Potency [17] | Potency [18] | Potency [19]

COc1cc(O)c(C(=O)c2ccccc2)cc1S(=O)(=O)O
inactive: activity, negative = inhibition [1, 20] -0.769% | activity, negative = inhibition [1, 21] 4.93% | Potency [2] | Potency [4] | Potency [5] | Potency [7] | Potency [8] | Potency [9] | Potency [11] | Potency [12] | Potency [13] | Potency [14] | Potency [15] | Potency [16] | Potency [17] | Potency [18] | Potency [19]
active: Potency [3] 11.2 µM

OCCOCCN1CCN(C2=Nc3ccccc3Sc3ccccc32)CC1
inactive: activity, negative = inhibition [1, 20] 0.502% | activity, negative = inhibition [1, 21] 13.4% | Potency [2] | Potency [3] | Potency [4] | Potency [5] | Potency [6] | Potency [7] | Potency [8] | Potency [9] | Potency [10] | Potency [11] | Potency [12] | Potency [13] | Potency [14] | Potency [15] | Potency [16] | Potency [17] | Potency [19]

O=C(O)c1ccc(S(=O)(=O)N(Cl)Cl)cc1
inactive: activity, negative = inhibition [1, 20] -4.58% | activity, negative = inhibition [1, 21] 5.75% | Potency [2] | Potency [3] | Potency [4] | Potency [5] | Potency [6] | Potency [7] | Potency [8] | Potency [9] | Potency [10] | Potency [11] | Potency [12] | Potency [14] | Potency [15] | Potency [16] | Potency [17] | Potency [18] | Potency [19]

NC(N)=NN=C(/C=C/c1ccc([N+](=O)[O-])o1)/C=C/c1ccc([N+](=O)[O-])o1
active: Potency ([1]; parasite line A) 7.08 µM | Potency ([1]; parasite line B) 10 µM | Potency [2] 2.24 µM | Potency [3] 2.24 µM | Potency [4] 10 µM | Potency [5] 11.2 µM | Potency [7] 10 µM | Potency [8] 12.6 µM | Potency [10] 10 µM | Potency [18] 3.55 µM

N/C(=N\N=C\c1ccc(Cl)cc1)N/N=C/c1ccc(Cl)cc1
active: Potency ([1]; parasite line A) 3.16 µM | Potency ([1]; parasite line B) 5.01 µM | Potency [2] 3.98 µM | Potency [3] 2.82 µM | Potency [5] 5.01 µM | Potency [7] 8.91 µM | Potency [8] 8.91 µM | Potency [10] 3.16 µM | Potency [17] 8.91 µM | Potency [18] 10 µM
inactive: Potency [11] | Potency [12] | Potency [13] | Potency [14] | Potency [15] | Potency [16]

CN(C)CCC[C@@]1(c2ccc(F)cc2)OCc2cc(C#N)ccc21
inactive: activity, negative = inhibition [1, 20] 3.06% | activity, negative = inhibition [1, 21] 6.35% | Potency [2] | Potency [3] | Potency [5] | Potency [6] | Potency [7] | Potency [8] | Potency [9] | Potency [11] | Potency [12] | Potency [13] | Potency [15] | Potency [17] | Potency [18] | Potency [19]

CN1CCN(CCC(=O)N2c3ccccc3Sc3ccc(C(F)(F)F)cc32)CC1
active: Potency [3] 10 µM
inactive: activity, negative = inhibition [1, 20] 8.92% | activity, negative = inhibition [1, 21] -2.7% | Potency [2] | Potency [5] | Potency [7] | Potency [8] | Potency [11] | Potency [12] | Potency [13] | Potency [16] | Potency [17]
